Laboratory results as given in publication PMC5700166.

Columns and labels:
[1] = biological target: T1, GST-Nv-NF-kB (Ser allele) (Nematostella vectensis, UniProt A7UNT2 2-411); experiment: protein-binding microarray (PBM); PBM: ~300 nM protein, 6 mM HEPES pH 7.8, 80 mM KCl, 0.5 mM EDTA, 0.5 mM EGTA, 6% glycerol, 35 ng/ul poly-dIdC, 1% milk, 1 h, room temperature; Ap Aiptasia and Nv Nematostella (sea anemones) / Co Capsaspora / Aq Amphimedon (sponge) / Dm Drosophila / Hu human; RHD is the Rel homology domain; high values mean tight binding; settings: dsDNA, one strand shown
T1 sequence: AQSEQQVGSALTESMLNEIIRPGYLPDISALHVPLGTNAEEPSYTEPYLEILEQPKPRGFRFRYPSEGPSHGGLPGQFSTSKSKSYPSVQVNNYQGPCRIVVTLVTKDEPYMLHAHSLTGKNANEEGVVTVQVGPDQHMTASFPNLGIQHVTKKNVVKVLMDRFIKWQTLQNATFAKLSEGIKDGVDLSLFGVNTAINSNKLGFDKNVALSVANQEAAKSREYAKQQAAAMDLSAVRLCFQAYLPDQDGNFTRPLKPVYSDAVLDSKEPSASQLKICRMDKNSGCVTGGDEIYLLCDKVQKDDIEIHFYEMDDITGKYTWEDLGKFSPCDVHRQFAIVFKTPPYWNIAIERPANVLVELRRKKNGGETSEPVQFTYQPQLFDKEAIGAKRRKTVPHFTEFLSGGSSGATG

GST-Hu-p50 = GST-Hu-p50 (Homo sapiens, UniProt P19838 7-356); experiment: as above; settings: dsDNA, one strand shown
Chain of GST-Hu-p50 (P19838 7-356): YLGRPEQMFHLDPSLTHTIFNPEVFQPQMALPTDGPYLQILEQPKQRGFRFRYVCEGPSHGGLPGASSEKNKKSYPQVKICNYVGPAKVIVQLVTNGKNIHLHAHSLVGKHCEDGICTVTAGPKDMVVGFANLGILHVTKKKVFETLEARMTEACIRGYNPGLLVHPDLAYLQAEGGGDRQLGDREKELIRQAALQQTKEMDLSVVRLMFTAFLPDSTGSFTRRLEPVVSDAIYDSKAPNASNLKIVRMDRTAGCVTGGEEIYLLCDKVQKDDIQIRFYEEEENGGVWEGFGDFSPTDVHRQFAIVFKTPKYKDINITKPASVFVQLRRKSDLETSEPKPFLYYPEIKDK

| Sequence | binding signal [1] [z-score] | binding signal (GST-Hu-p50) [z-score] |
| --- | --- | --- |
| CCGATTAACATCAAGTATTTCCCTGATGTTAATCGGGTCTTGATTCGCTTGACGCTGCTG | 5.24 | 3.64 |
| CCGATTAACATCACTTTCCCAAATGATGTTAATCGGGTCTTGATTCGCTTGACGCTGCTG | 3.07 | 1.67 |
| CCGATTAACATCAGGGATTTCCATGATGTTAATCGGGTCTTGATTCGCTTGACGCTGCTG | 2.71 | 3.25 |
| CCGATTAACATCACCCGGGAAAATGATGTTAATCGGGTCTTGATTCGCTTGACGCTGCTG | 4.34 | 3.07 |
| CCGATTAACATCAGGGACAAAAATGATGTTAATCGGGTCTTGATTCGCTTGACGCTGCTG | 3.37 | 2.61 |
| CCGATTAACATCAGAGAAGTCCCTGATGTTAATCGGGTCTTGATTCGCTTGACGCTGCTG | 5.95 | 5.25 |
| CCGATTAACATCATTGGGAAAAATGATGTTAATCGGGTCTTGATTCGCTTGACGCTGCTG | 3.58 | 2.4 |
| CCGATTAACATCAGGTAATTTACTGATGTTAATCGGGTCTTGATTCGCTTGACGCTGCTG | 3.5 | 2.79 |
| CCGATTAACATCAGGGAATTCACTGATGTTAATCGGGTCTTGATTCGCTTGACGCTGCTG | 4.73 | 4.11 |
| CCGATTAACATCAGGGAATCAGATGATGTTAATCGGGTCTTGATTCGCTTGACGCTGCTG | 2.02 | 1.19 |
| CCGATTAACATCAGGGAATATAATGATGTTAATCGGGTCTTGATTCGCTTGACGCTGCTG | 3.88 | 2.29 |
| CCGATTAACATCAAGTATTCCCATGATGTTAATCGGGTCTTGATTCGCTTGACGCTGCTG | 2.35 | 1.64 |
| CCGATTAACATCAGGAACCTCCCTGATGTTAATCGGGTCTTGATTCGCTTGACGCTGCTG | 1.05 | 1.22 |
| CCGATTAACATCACGCAATTCCCTGATGTTAATCGGGTCTTGATTCGCTTGACGCTGCTG | 4.54 | 2.87 |
| CCGATTAACATCAGGGGAGGTACTGATGTTAATCGGGTCTTGATTCGCTTGACGCTGCTG | 4.46 | 3.17 |
| CCGATTAACATCACGGCTTTCCCTGATGTTAATCGGGTCTTGATTCGCTTGACGCTGCTG | 3.48 | 2.19 |
| CCGATTAACATCATCTGGGAAAATGATGTTAATCGGGTCTTGATTCGCTTGACGCTGCTG | 4.03 | 1.96 |
| CCGATTAACATCAGGTAATCCCATGATGTTAATCGGGTCTTGATTCGCTTGACGCTGCTG | 2.09 | 1.44 |
| CCGATTAACATCAGGAACGCCCCTGATGTTAATCGGGTCTTGATTCGCTTGACGCTGCTG | 1.92 | 3 |
| CCGATTAACATCACACCACCCCCTGATGTTAATCGGGTCTTGATTCGCTTGACGCTGCTG | 3.35 | 3.65 |
| CCGATTAACATCAGGAGGCCCCCTGATGTTAATCGGGTCTTGATTCGCTTGACGCTGCTG | 1.79 | 2.78 |
| CCGATTAACATCAGAAATCCCGATGATGTTAATCGGGTCTTGATTCGCTTGACGCTGCTG | 2.04 | 2.55 |
| CCGATTAACATCAGGAGTTTACCTGATGTTAATCGGGTCTTGATTCGCTTGACGCTGCTG | 2.03 | 1.4 |
| CCGATTAACATCAAAATTCCCATTGATGTTAATCGGGTCTTGATTCGCTTGACGCTGCTG | 5.71 | 4.55 |
| CCGATTAACATCACAAACGGGGCTGATGTTAATCGGGTCTTGATTCGCTTGACGCTGCTG | 1.73 | 2.88 |

| Sequence | binding signal [1] [z-score] | binding signal (GST-Hu-p50) [z-score] |
| --- | --- | --- |
| CCGATTAACATCACGTCCCCCCCTGATGTTAATCGGGTCTTGATTCGCTTGACGCTGCTG | 4.17 | 3.7 |
| CCGATTAACATCAGGGACGGAAATGATGTTAATCGGGTCTTGATTCGCTTGACGCTGCTG | 2.34 | 2.19 |
| CCGATTAACATCAGGGATTCCCATGATGTTAATCGGGTCTTGATTCGCTTGACGCTGCTG | 3.26 | 3.48 |
| CCGATTAACATCAAGCAACCCCCTGATGTTAATCGGGTCTTGATTCGCTTGACGCTGCTG | 3.95 | 4.45 |
| CCGATTAACATCAGGGGGGCACCTGATGTTAATCGGGTCTTGATTCGCTTGACGCTGCTG | 2 | 3.33 |
| CCGATTAACATCAGGTAACTACCTGATGTTAATCGGGTCTTGATTCGCTTGACGCTGCTG | 1.88 | 1.3 |
| CCGATTAACATCACGGGAAACCCTGATGTTAATCGGGTCTTGATTCGCTTGACGCTGCTG | 3.35 | 2.62 |
| CCGATTAACATCACGGTGGGAAATGATGTTAATCGGGTCTTGATTCGCTTGACGCTGCTG | 2.58 | 1.86 |
| CCGATTAACATCAAGCATCCCCCTGATGTTAATCGGGTCTTGATTCGCTTGACGCTGCTG | 5.87 | 4.97 |
| CCGATTAACATCAGGGACTTACCTGATGTTAATCGGGTCTTGATTCGCTTGACGCTGCTG | 5.49 | 4.61 |
| CCGATTAACATCAAAACAGTCCCTGATGTTAATCGGGTCTTGATTCGCTTGACGCTGCTG | 4.68 | 4.68 |
| CCGATTAACATCACCGCCCCACGTGATGTTAATCGGGTCTTGATTCGCTTGACGCTGCTG | 1.37 | 2.36 |
| CCGATTAACATCATGATGGGAAATGATGTTAATCGGGTCTTGATTCGCTTGACGCTGCTG | 1.98 | 2.02 |
| CCGATTAACATCAAGGGGGTAAATGATGTTAATCGGGTCTTGATTCGCTTGACGCTGCTG | 4.81 | 4.37 |
| CCGATTAACATCAGGGAATTAAATGATGTTAATCGGGTCTTGATTCGCTTGACGCTGCTG | 3.98 | 2.43 |
| CCGATTAACATCACCGATTTCCCTGATGTTAATCGGGTCTTGATTCGCTTGACGCTGCTG | 5.28 | 3.65 |
| CCGATTAACATCAAATGACCCCCTGATGTTAATCGGGTCTTGATTCGCTTGACGCTGCTG | 2.69 | 2.89 |
| CCGATTAACATCAATTACCCCCCTGATGTTAATCGGGTCTTGATTCGCTTGACGCTGCTG | 5.22 | 4.35 |
| CCGATTAACATCAGGGGACGGGATGATGTTAATCGGGTCTTGATTCGCTTGACGCTGCTG | 3.93 | 3.73 |
| CCGATTAACATCAGAACATTCCCTGATGTTAATCGGGTCTTGATTCGCTTGACGCTGCTG | 3.49 | 3.65 |
| CCGATTAACATCAATTTACCCACTGATGTTAATCGGGTCTTGATTCGCTTGACGCTGCTG | 2.27 | 2.06 |
| CCGATTAACATCAGAAGTTCCCATGATGTTAATCGGGTCTTGATTCGCTTGACGCTGCTG | 1.1 | 1.09 |
| CCGATTAACATCAGGGAGCCCCCTGATGTTAATCGGGTCTTGATTCGCTTGACGCTGCTG | 3.69 | 5.27 |
| CCGATTAACATCATTTATCCCGGTGATGTTAATCGGGTCTTGATTCGCTTGACGCTGCTG | 1.28 | 1.33 |
| CCGATTAACATCACCCGATTCCCTGATGTTAATCGGGTCTTGATTCGCTTGACGCTGCTG | 4.07 | 2.39 |

| Sequence | binding signal [1] [z-score] | binding signal (GST-Hu-p50) [z-score] |
| --- | --- | --- |
| CCGATTAACATCAGGGGGATGGATGATGTTAATCGGGTCTTGATTCGCTTGACGCTGCTG | 4.26 | 3.69 |
| CCGATTAACATCAGGGATTTCTATGATGTTAATCGGGTCTTGATTCGCTTGACGCTGCTG | 3.11 | 3.37 |
| CCGATTAACATCAGGCCATCCCCTGATGTTAATCGGGTCTTGATTCGCTTGACGCTGCTG | 3.8 | 3.33 |
| CCGATTAACATCAGGGGAGAAAATGATGTTAATCGGGTCTTGATTCGCTTGACGCTGCTG | 5.87 | 4.88 |
| CCGATTAACATCACGGAAGTCCCTGATGTTAATCGGGTCTTGATTCGCTTGACGCTGCTG | 5.32 | 4.43 |
| CCGATTAACATCACCCCTCCCCCTGATGTTAATCGGGTCTTGATTCGCTTGACGCTGCTG | 4.65 | 4.06 |
| CCGATTAACATCACGAGATTCCCTGATGTTAATCGGGTCTTGATTCGCTTGACGCTGCTG | 3.97 | 2.64 |
| CCGATTAACATCAACATGGGAATTGATGTTAATCGGGTCTTGATTCGCTTGACGCTGCTG | 1.75 | 1.37 |
| CCGATTAACATCAATTCCCAACATGATGTTAATCGGGTCTTGATTCGCTTGACGCTGCTG | 1.63 | 1.56 |
| CCGATTAACATCAAATAAATCCCTGATGTTAATCGGGTCTTGATTCGCTTGACGCTGCTG | 3.53 | 3.29 |
| CCGATTAACATCAGGCGATTCCCTGATGTTAATCGGGTCTTGATTCGCTTGACGCTGCTG | 2.44 | 1.92 |
| CCGATTAACATCAGGGGGTAAAATGATGTTAATCGGGTCTTGATTCGCTTGACGCTGCTG | 6.35 | 4.51 |
| CCGATTAACATCACGGGGTTCCCTGATGTTAATCGGGTCTTGATTCGCTTGACGCTGCTG | 1.48 | 2.59 |
| CCGATTAACATCAGTACGGGAAATGATGTTAATCGGGTCTTGATTCGCTTGACGCTGCTG | 2.82 | 1.94 |
| CCGATTAACATCAAGGGAGTACCTGATGTTAATCGGGTCTTGATTCGCTTGACGCTGCTG | 4.41 | 2.56 |
| CCGATTAACATCAGGGGACAACCTGATGTTAATCGGGTCTTGATTCGCTTGACGCTGCTG | 4.41 | 4.2 |
| CCGATTAACATCAGGGAGTCCCATGATGTTAATCGGGTCTTGATTCGCTTGACGCTGCTG | 2.92 | 3.1 |
| CCGATTAACATCAAAAATCACCCTGATGTTAATCGGGTCTTGATTCGCTTGACGCTGCTG | 3.82 | 4.76 |
| CCGATTAACATCAGGGGATCTACTGATGTTAATCGGGTCTTGATTCGCTTGACGCTGCTG | 5.35 | 4.5 |
| CCGATTAACATCAGGGACTCCCATGATGTTAATCGGGTCTTGATTCGCTTGACGCTGCTG | 3.88 | 3.34 |
| CCGATTAACATCATAAGCGGGGATGATGTTAATCGGGTCTTGATTCGCTTGACGCTGCTG | 3.83 | 3.66 |
| CCGATTAACATCAGGGGAACACATGATGTTAATCGGGTCTTGATTCGCTTGACGCTGCTG | 5.55 | 3.37 |
| CCGATTAACATCAAGAAATTACCTGATGTTAATCGGGTCTTGATTCGCTTGACGCTGCTG | 5.68 | 3.38 |
